Screening data as filed in PubChem.
This is a sample that favours compounds with a hit; in the whole collection about 7.4% have one here.
ELG1 genotoxic – genotoxicity induction in ELG1-luciferase HEK293T cells. HEK293T ELG1-luciferase reporter, luminescence, 16 h. Potency, µM (series often up to 46 µM), hits mostly activators. 330,000 tested, 1.3% active; also: nearly all actives have a fitted effect of over 60% in size
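After overnight (16 hr) compound treatment at 37 °C, ELG1-luciferase HEK293T cells were lysed with ONE-Glo; luminescence quantified 30 min later at room temperature.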
NPC1 prom act – activates the NPC1 promoter; Huh7 NPC1 promoter luciferase reporter, 24 h; Potency, µM (series often up to 9.22 µM), usual class: activators; 320,000 tested, 2.4% active; AID 485313; also: nearly all actives have a fitted effect of over 60% in size
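Luminescence from an NPC1 promoter-driven luciferase reporter in stably transfected Huh7 cells was measured after 24 h compound treatment at 37 °C, followed by 10 min ambient incubation with luciferase detection reagent.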
KinaseGlo FLuc – Kinase-Glo luciferase inhibition (counter-screen). Q27757. Kinase-Glo luciferase, ATP luminescence, 8 min. Potency, µM (top dose mostly 38.3 µM), hits mostly inhibitors. 200,000 tested, 0.28% active; also: nearly all actives have a fitted effect of over 60% in size
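Recombinant Kinase-Glo luciferase, 10 uM ATP (linear range), luciferin; imidazole pH 7.2 / KCl / MgCl2 / Tween / BSA buffer; 8 min RT; luminescence.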
SMN2 splice up – enhancers of SMN2 splice variant expression. HEK293 SMN2-luciferase splicing reporter, luminescence, 30-36 h. Potency, µM (doses to about 46.1 µM), usual class: activators. 210,000 tested, 2.8% active; also: nearly all actives have a fitted effect of over 55% in size
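HEK293 cells carry an SMN2 minigene-luciferase reporter in which exon 7 inclusion puts luciferase in frame. Cells were seeded at 2000 cells/well, attached for 10-12 hours, then exposed to compounds for 30-36 hours at 37C before ONE-Glo luminescence.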
FLuc modulator – firefly luciferase modulation, counter-screen for miR-21 project; P08659; purified FLuc, Km substrates, luminescence inhibition; Potency, µM (top dose mostly 57.5 µM), most hits filed as inhibitors; 360,000 tested, 6.9% active; AID 588342; also: nearly all actives have a fitted effect of over 55% in size
Target sequence (P08659 whole entry, looked up): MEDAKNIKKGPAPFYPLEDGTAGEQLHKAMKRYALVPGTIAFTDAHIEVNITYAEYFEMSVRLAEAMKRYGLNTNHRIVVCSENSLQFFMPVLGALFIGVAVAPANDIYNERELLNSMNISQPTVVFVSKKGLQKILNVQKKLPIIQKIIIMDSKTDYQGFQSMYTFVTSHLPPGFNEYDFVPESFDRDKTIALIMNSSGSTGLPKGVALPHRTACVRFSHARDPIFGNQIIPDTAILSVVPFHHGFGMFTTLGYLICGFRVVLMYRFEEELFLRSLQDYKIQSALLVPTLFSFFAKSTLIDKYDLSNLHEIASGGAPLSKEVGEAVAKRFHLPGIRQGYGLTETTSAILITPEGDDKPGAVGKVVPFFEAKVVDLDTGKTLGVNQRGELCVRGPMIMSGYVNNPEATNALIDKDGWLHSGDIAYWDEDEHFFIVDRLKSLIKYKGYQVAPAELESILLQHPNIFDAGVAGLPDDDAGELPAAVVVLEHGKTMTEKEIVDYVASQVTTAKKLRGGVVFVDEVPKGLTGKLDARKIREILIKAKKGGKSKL
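Purified P. pyralis luciferase (10nM final) with 10uM D-luciferin and 10uM ATP (Km levels) in 50mM Tris acetate pH 7.5, 10mM Mg acetate, 0.01% Tween-20, 0.05% BSA; qHTS 6-point titration, ~60 µM downward; luminescence read.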
Rab9 promoter act – activates the Rab9 promoter. Huh7 Rab9 promoter-luciferase reporter, luminescence, 24 h. Potency, µM (series often up to 9.22 µM), hits mostly activators. 320,000 tested, 2.8% active. AID 485297; also: nearly all actives have a fitted effect of over 60% in size
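Rab9 promoter-driven luciferase in stably transfected Huh7 cells; 1500 cells/well rested 2 h, exposed to compound in DMSO for 24 h at 37 °C, 5% CO2. Luminescence read 10 min after adding luciferase reagent at ambient temperature.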
Of the large screens only hits and unclear results are named; the others gave an inactive call. Calls follow the shape of the dose curve; as a rule, active = well fitted curve in the direction sought with a large enough effect; inconclusive = small, poorly fitted or top-dose-only effect, or another doubt; inactive = no such curve, though single readings can be large; an effect the other way counts as inactive or inconclusive.

Cc1ccc(C)c(NC(=O)C(CC(C)C)N2Cc3ccccc3C2=O)c1 (stereo not given)	none (no result: ELG1 genotoxic, NPC1 prom act, KinaseGlo FLuc, SMN2 splice up, Rab9 promoter act)
Cc1ccc(NC(=S)N2CCCC(CO)C2)c(C)c1 (stereo not given)	FLuc modulator 17µM, Rab9 promoter act inconclusive (no result: KinaseGlo FLuc, SMN2 splice up)
CC(=O)N1CCC(=NNc2nc3ccccc3s2)CC1	FLuc modulator 17µM, Rab9 promoter act 4µM
Cc1cc(N/N=C/c2ccc(O)cc2)c2cccc(C)c2n1	FLuc modulator inconclusive (no result: KinaseGlo FLuc, SMN2 splice up)
O=C(CN1CCN(c2ccccn2)CC1)Nc1ccc2ccccc2c1	ELG1 genotoxic inconclusive, FLuc modulator 17µM
CCN(C(=O)c1cc2c(Cl)nc3ccccc3c2s1)c1cccc(Cl)c1	none (no result: ELG1 genotoxic, NPC1 prom act, KinaseGlo FLuc, Rab9 promoter act)
N/C(=N\OCc1ccc([N+](=O)[O-])cc1)c1ccncc1	ELG1 genotoxic inconclusive, NPC1 prom act inconclusive, SMN2 splice up 16µM, FLuc modulator 15µM
CN(C)c1ccc(/C=N/NC(=O)CNC(=O)c2ccc3c(c2)OCCO3)cc1	FLuc modulator inconclusive
CCC1CCCCN1C(=O)Cn1c(=O)n(CC2CCC(C(=O)NC)CC2)c(=O)c2sccc21 (stereo not given)	none (no result: ELG1 genotoxic, NPC1 prom act, KinaseGlo FLuc, SMN2 splice up, Rab9 promoter act)
Cc1ccc(NC(=O)NCc2c(C)nn(C)c2C)cc1Cl	ELG1 genotoxic inconclusive, NPC1 prom act inconclusive, SMN2 splice up 15.8µM, FLuc modulator 23.9µM, Rab9 promoter act 3.98µM
CCCc1nn(C)c(C(=O)Nc2cccc(Cl)c2)c1Cl	ELG1 genotoxic inconclusive, FLuc modulator 21.3µM, Rab9 promoter act inconclusive
CCC1=C(C[C@H]2NCCc3ccccc32)C[C@@H]2c3cc(OC)c(OC)cc3CCN2C1	none (no result: ELG1 genotoxic, NPC1 prom act, FLuc modulator, Rab9 promoter act)
Cc1ccc(NC(=O)COc2ccc(Br)cc2C)cc1	ELG1 genotoxic inconclusive, FLuc modulator 9.5µM
Cc1ccc(S(=O)(=O)N2CCC(C(=O)Nc3nnc(-c4ccco4)s3)CC2)cc1	none
O=c1c2ccccc2c(/C=N/c2n[nH]c(CCCO)n2)c(O)n1-c1ccccc1Cl	FLuc modulator 16.9µM
O=C(Nc1ccc(NC(=O)c2ccco2)cc1)c1ccc2c(c1)OCCO2	ELG1 genotoxic inconclusive, FLuc modulator inconclusive
Cc1ccc(N=Nc2c(N)nn3c(N)c(C#N)c(C)nc23)cc1	none (no result: SMN2 splice up)
Cc1c(C(=O)Nc2ccc3c(c2)OCCO3)cnn1C	ELG1 genotoxic 3.66µM, NPC1 prom act inconclusive, FLuc modulator 10.7µM, Rab9 promoter act inconclusive (no result: KinaseGlo FLuc, SMN2 splice up)
Cc1ccc(N=C2NC(=O)CS2)cc1	none
COc1ccc(CCN(C)CCCOc2ccc(S(=O)(=O)c3[nH]c4ccccc4c3C(C)C)cc2)cc1OC	none (no result: ELG1 genotoxic, NPC1 prom act, SMN2 splice up, FLuc modulator, Rab9 promoter act)
O=C(NCC1CC1)c1ccc2c3n(nc2c1)-c1ccccc1CO3	ELG1 genotoxic inconclusive, NPC1 prom act 0.355µM, FLuc modulator 0.477µM, Rab9 promoter act inconclusive (no result: KinaseGlo FLuc, SMN2 splice up)
Cc1cn2c(=O)cc(COC(=O)c3ccc(NC(=O)c4ccc(C(C)(C)C)cc4)cc3)nc2s1	none (no result: ELG1 genotoxic, NPC1 prom act, KinaseGlo FLuc, SMN2 splice up, Rab9 promoter act)
O=S1(=O)OC(c2ccc(O)cc2)(c2ccc(O)cc2)c2ccccc21	none (no result: ELG1 genotoxic, NPC1 prom act, FLuc modulator, Rab9 promoter act)
Cc1ccc(S(=O)(=O)OC2CCN(C)CC2)cc1	none (no result: ELG1 genotoxic, NPC1 prom act, FLuc modulator, Rab9 promoter act)
O=C(N/N=C\c1ccc2c(c1)OCO2)c1ccco1	ELG1 genotoxic 15µM, NPC1 prom act 3.2µM, FLuc modulator 8.5µM, Rab9 promoter act 1.8µM (no result: KinaseGlo FLuc, SMN2 splice up)
Cc1ccc(NC(=O)CSc2nc3ccc(NC(=O)CCc4ccccc4)cc3s2)cc1	none (no result: ELG1 genotoxic, NPC1 prom act, KinaseGlo FLuc, SMN2 splice up, Rab9 promoter act)
N#Cc1cc2c(nc1SCC(=O)Nc1sc3c(c1C#N)CCC3)CCCCCC2	none
CCN(c1ccc(NC(=O)COC(=O)c2cc3ccccc3oc2=O)cc1)C(C)C	FLuc modulator inconclusive
COc1cc(OC)c(NC(=O)c2cc(C(C)=O)n3ccccc23)cc1Cl	none (no result: ELG1 genotoxic, NPC1 prom act, KinaseGlo FLuc, SMN2 splice up, Rab9 promoter act)
Cc1cc(Cl)ccc1OCC(=O)Nc1ccncc1	ELG1 genotoxic inconclusive, FLuc modulator 15µM (no result: KinaseGlo FLuc, SMN2 splice up)
CCOC(=O)c1cnc2cc(-c3ccc(Cl)cc3)nn2c1-c1ccccc1	none (no result: ELG1 genotoxic, NPC1 prom act, KinaseGlo FLuc, Rab9 promoter act)
CC(C)(C)c1ccc(C(=O)Nc2ccc(CN3CCS(=O)(=O)CC3)cc2)cc1	FLuc modulator 9.5µM (no result: KinaseGlo FLuc, SMN2 splice up)
CN(C)c1ccc(/C=C/C(=O)c2ccccc2)cc1[N+](=O)[O-]	NPC1 prom act 3.5µM, FLuc modulator 1.2µM, Rab9 promoter act 2.5µM
